Results reported in PubChem BioAssay AID1159580 (chemical genetic matrix, 2015).
Several values for one entry are separate records, joined by “and”; a condition that tells them apart may be missing. Identical values can stand only once. Screen size: about 5,500 compounds; about 2,000 (36%) were called active. About 18% were inconclusive and are not listed. Rule as the data show it: active = normalized growth mostly below about 0.91 (no sharp cut-off); inconclusive = no clear call, values can overlap the other calls; inactive = mostly above about 0.92. The list shows a part of the results.

Experiment: chemical genetic growth profiling, strain panel (AID 1159580);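 also: tested at 20 µM; growth read once vehicle control cultures reached saturation at 30 °C; 1 = growth at the plate median or of vehicle wells; lower values mean less growth of the strain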
Conditions: S. cerevisiae deletion strains, growth OD

Measured: normalized growth

O=C(O)c1cc(=O)c(O)c2c(O)c(O)ccc2c1
inactive: locus YAL013W, strain DEP1, active compounds read low 1 | locus YAL021C, strain ccr4, active compounds read low 1.02 | locus YAL026C, strain drs2, active compounds read low 0.993 | locus YAL030W, strain snc1, active compounds read low 1 | locus YBL061C, strain skt5, active compounds read low 0.998 | locus YBR009C, strain hhf1, active compounds read low 0.989 | locus YBR021W, strain FUR4, active compounds read low 0.991 | locus YBR023C, strain chs3, active compounds read low 1 | locus YBR171W, strain sec66, active compounds read low 0.985 | locus YBR229C, strain ROT2, active compounds read low 1.01 | locus YBR231C, strain swc5, active compounds read low 0.988 | locus YBR279W, strain paf1, active compounds read low 0.993 | locus YCL011C, strain gbp2, active compounds read low 0.996 | locus YCL016C, strain dcc1, active compounds read low 1 | locus YCL029C, strain bik1, active compounds read low 1.02 | locus YCL061C, strain MRC1, active compounds read low 0.993 | locus YCL069W, strain vba3, active compounds read low 0.998 | locus YCR088W, strain abp1, active compounds read low 0.99 | locus YDL005C, strain med2, active compounds read low 0.997 | locus YDL035C, strain GPR1, active compounds read low 1 | locus YDL040C, strain nat1, active compounds read low 1.01 | locus YDL074C, strain BRE1, active compounds read low 0.995 | locus YDL101C, strain DUN1, active compounds read low 1.01 | locus YDL134C, strain PPH21, active compounds read low 1 | locus YDL185W, strain tfp1, active compounds read low 0.998 | locus YDL192W, strain arf1, active compounds read low 1.01 | locus YDR001C, strain nth1, active compounds read low 0.997 | locus YDR069C, strain doa4, active compounds read low 0.974 | locus YDR101C, strain arx1, active compounds read low 1.02 | locus YDR137W, strain rgp1, active compounds read low 0.907 | locus YDR150W, strain NUM1, active compounds read low 1 | locus YDR159W, strain sac3, active compounds read low 0.969 | locus YDR162C, strain NBP2, active compounds read low 0.979 | locus YDR195W, strain ref2 0.957 | locus YDR297W, strain sur2, active compounds read low 0.997 | locus YDR318W, strain mcm21, active compounds read low 1.05 | locus YDR334W, strain swr1, active compounds read low 0.984 | locus YDR335W, strain msn5, active compounds read low 0.996 | locus YDR388W, active compounds read low 1.03 | locus YDR392W, strain spt3, active compounds read low 0.997 | locus YDR502C, strain sam2, active compounds read low 1.02 | locus YEL003W, strain gim4, active compounds read low 0.999 | locus YEL037C, strain rad23, active compounds read low 1 | locus YEL061C, strain CIN8 (second series), active compounds read low 1 | locus YEL061C, strain CIN8, active compounds read low 1 | locus YER015W, strain faa2, active compounds read low 0.989 | locus YER016W, strain bim1, active compounds read low 0.999 | locus YER110C, active compounds read low 1.03 | locus YER111C, strain swi4, active compounds read low 0.986 | locus YER155C, strain BEM2 (second series), active compounds read low 1.01 | locus YER155C, strain BEM2, active compounds read low 1.02 | locus YER167W, strain BCK2, active compounds read low 1.03 | locus YFR010W, strain ubp6, active compounds read low 0.986 | locus YGL078C, strain dbp3, active compounds read low 1.01 | locus YGL086W, strain mad1, active compounds read low 1.02 | locus YGL167C, strain pmr1, active compounds read low 1 | locus YGL173C, strain kem1, active compounds read low 1 | locus YGL227W, strain vid30, active compounds read low 0.979 | locus YGL240W, strain doc1, active compounds read low 0.994 | locus YGL248W, strain PDE1, active compounds read low 1 | locus YGL253W, strain hxk2, active compounds read low 0.999 | locus YGR078C, strain PAC10, active compounds read low 0.969 | locus YGR135W, strain pre9, active compounds read low 0.993 | locus YGR229C, strain SMI1, active compounds read low 0.977 | locus YGR252W, strain gcn5, active compounds read low 1.03 | locus YHR013C, strain ard1, active compounds read low 0.975 | locus YHR027C, strain rpn1, active compounds read low 0.998 | locus YHR030C, strain SLT2, active compounds read low 1.01 and 0.987 | locus YHR079C, strain IRE1 (second series), active compounds read low 1.02 | locus YHR079C, strain IRE1, active compounds read low 0.99 | locus YHR094C, strain hxt1, active compounds read low 1.02 | locus YHR129C, strain ARP1, active compounds read low 1.01 | locus YHR142W, strain chs7, active compounds read low 1.02 | locus YHR200W, strain rpn10, active compounds read low 1.03 | locus YIL066C, strain RNR3, active compounds read low 1.03 | locus YIL073C, strain SPO22, active compounds read low 1.14 | locus YIL125W, strain kgd1, active compounds read low 1.01 | locus YIR030C, strain dcg1, active compounds read low 1.03 | locus YJL092W, strain hpr5, active compounds read low 0.998 | locus YJL095W, strain BCK1 (second series), active compounds read low 1 | locus YJL095W, strain BCK1, active compounds read low 0.999 and 0.991 | locus YJL115W, strain asf1, active compounds read low 0.99 | locus YJL129C, strain trk1, active compounds read low 1.04 | locus YJL134W, strain LCB3, active compounds read low 1 | locus YJL154C, strain vps35, active compounds read low 1 | locus YJL164C, strain tpk1, active compounds read low 0.985 | locus YJL166W, strain qcr8, active compounds read low 1 | locus YJL168C, strain set2, active compounds read low 1.01 | locus YJL187C, strain SWE1 (second series), active compounds read low 0.994 | locus YJL187C, strain SWE1, active compounds read low 0.995 | locus YJR043C, strain POL32, active compounds read low 1.04 | locus YJR066W, strain TOR1, active compounds read low 0.892
